From PubChem BioAssay (NCI)
Where “and” joins values, the source holds several entries; their conditions need not be identical. Equal entries are not always repeated. This is part of a sample that, as a whole, favours compounds with a hit. Of some 79,000 tested, about 15% had one in any assay. Calls of active or inactive are those of the source. No stated cut-off is given here; in the data, active means growth inhibition above about 70%; inactive means the rest.

Legend:
[1] = NCI Yeast Anticancer Drug Screen. Data for the sgs1 strain (AID 173);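 further: 0% = growth of vehicle-only control cultures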; conditions: S. cerevisiae sgs1 mutant, stronger effect = higher value
In short: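 Compounds applied to genetically altered yeast; growth compared with vehicle-treated cultures to give % inhibition.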

[2] = NCI Yeast Anticancer Drug Screen. Data for the mlh1 rad18 strain (AID 175); conditions: S. cerevisiae mlh1 rad18 strain growth inhibition, stronger effect = higher value
In short: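 Cells of a genetically altered yeast strain, deficient in DNA damage repair, were treated with compound. Their growth was then compared with that of vehicle-treated cultures to give inhibition.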

[3] = NCI Yeast Anticancer Drug Screen. Data for the rad18 strain (AID 177); conditions: S. cerevisiae rad18 mutant growth inhibition, stronger effect = higher value
In short: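 Compounds are applied to a repair-deficient yeast strain, and growth is compared with that of vehicle-treated cultures to give percent inhibition.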

[4] = NCI Yeast Anticancer Drug Screen. Data for the wt1 strain (AID 149);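 further: 0% = growth of vehicle-treated wt1 cultures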; conditions: S. cerevisiae wt1 strain (SPY 50644) growth inhibition, stronger effect = higher value
In short: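 Compounds are added to wt1 yeast cultures. Growth is then measured. Inhibition is expressed relative to vehicle-treated controls.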

[5] = NCI Yeast Anticancer Drug Screen. Data for the rad50EPP+ strain (AID 151);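 further: 0% = growth of vehicle-treated control cultures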; conditions: S. cerevisiae rad50 mutant strain, stronger effect = higher value
In short: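 rad50EPP+ yeast treated with test compounds. Readout: growth vs vehicle control.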

[6] = NCI Yeast Anticancer Drug Screen. Data for the rad50 strain (AID 155);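 further: 0% = growth of vehicle-only cultures of the same strain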; conditions: S. cerevisiae rad50 strain growth inhibition, stronger effect = higher value
In short: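 Inhibition values express reduced yeast growth in compound-treated cultures relative to vehicle-treated controls.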

[7] = NCI Yeast Anticancer Drug Screen. Data for the mec2-1 strain (AID 157); conditions: S. cerevisiae mec2-1 strain, stronger effect = higher value
In short: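 Growth inhibition is read against vehicle-treated controls after compound exposure of the mec2-1 yeast strain, which is defective in DNA damage repair or cell cycle control.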

[8] = NCI Yeast Anticancer Drug Screen. Data for the rad14 strain (AID 159);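 further: 0% = growth of vehicle-treated control cultures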; conditions: S. cerevisiae rad14 strain growth inhibition, stronger effect = higher value
In short: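 A mutant yeast strain defective in DNA damage repair is treated with compound; inhibition of its growth is scored against untreated, vehicle-exposed cultures.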

[9] = NCI Yeast Anticancer Drug Screen. Data for the sgs1 mgt1 strain (AID 161);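 further: 0% = growth of cultures given vehicle only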; conditions: S. cerevisiae sgs1 mgt1 strain, stronger effect = higher value
In short: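 Compounds are added to genetically altered yeast, and growth is compared with cultures given vehicle alone to give percent inhibition.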

[10] = NCI Yeast Anticancer Drug Screen. Data for the CLN2oe strain (AID 163);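 further: 0% = growth of vehicle-only control cultures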; conditions: S. cerevisiae CLN2oe strain, stronger effect = higher value
In short: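 Compound-treated yeast; growth vs vehicle ctrl = % inhibition. Genetically altered strain (cell-cycle control).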

[11] = NCI Yeast Anticancer Drug Screen. Data for the bub3 strain (AID 167); conditions: S. cerevisiae bub3 mutant strain, stronger effect = higher value
In short: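 Steps: expose the mutant yeast strain to compound; grow alongside vehicle-treated cultures; measure growth; express inhibition against the vehicle cultures.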

[12] = NCI Yeast Anticancer Drug Screen. Data for the wt2 strain (AID 169);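 further: 0% = growth of vehicle-treated yeast cultures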; conditions: S. cerevisiae wt2 strain growth inhibition, stronger effect = higher value
In short: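 Compound exposure of yeast; growth compared with vehicle controls; inhibition reported.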

[13] = NCI Yeast Anticancer Drug Screen. Data for the mlh1 strain (AID 171);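 further: 0% = growth of vehicle-treated control cultures of the same strain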; conditions: S. cerevisiae mlh1 strain growth inhibition, stronger effect = higher value
In short: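 Compounds are applied to a genetically altered yeast strain, and its growth is compared with that of vehicle-treated cultures to give percent inhibition.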

[14] = NCI Yeast Anticancer Drug Screen. Data for the cln2 rad14 strain (AID 165);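 further: 0% = growth equal to vehicle treated cultures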; conditions: S. cerevisiae cln2 rad14 strain, stronger effect = higher value
In short: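 Growth inhibition, relative to vehicle-treated controls, is the read-out. The test organism is a yeast strain with defined genetic alterations, cln2 rad14.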

[15] = NCI Yeast Anticancer Drug Screen. Data for the mgt1 strain (AID 153); conditions: S. cerevisiae mgt1 mutant growth inhibition, stronger effect = higher value
In short: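 Growth inhibition relative to vehicle controls was scored for the mgt1 yeast strain after compound exposure.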

[16] = at 5.0 µM (retest, dose inferred, filed as 0.5)
[17] = at 50.0 µM (retest, dose inferred, filed as 5.0)

Measured: growth inhibition

Cn1c(COc2ccc(/C=N/NC(=O)CCC(=O)N/N=C/c3ccc(OCc4c[n+]5ccccc5n4C)cc3)cc2)c[n+]2ccccc12
active: [1]; at 100.0 µM 96% | [2]; [17] 84% | [2]; at 50.0 µM 90.2% | [3]; at 100.0 µM 98%
inactive: [1]; at 1.2 µM 4% | [1]; at 3.7 µM 4% | [1]; at 11.0 µM 5% | [1]; at 33.0 µM 16% | [2]; [16] -15% | [3]; at 1.2 µM 2% | [3]; at 3.7 µM 3% | [3]; at 11.0 µM 28% | [3]; at 33.0 µM 9%

CCCC(=O)OC(OC(=O)CCC)c1ccc([N+](=O)[O-])o1
inactive: [4]; at 1.2 µM -3% | [4]; at 3.7 µM -2% | [4]; at 11.0 µM -1% | [4]; at 33.0 µM 2% | [4]; at 100.0 µM 11% | [5]; at 1.2 µM 2% | [5]; at 3.7 µM 15% | [5]; at 11.0 µM 46% | [6]; at 1.2 µM -2% | [6]; at 3.7 µM -1% | [6]; [16] 22% | [6]; at 11.0 µM 10% | [6]; at 33.0 µM 47% | [6]; [17] 34% | [6]; at 50.0 µM 63.9% | [7]; at 1.2 µM -4% | [7]; at 3.7 µM -1% | [7]; [16] 17% | [7]; at 11.0 µM 2% | [7]; at 33.0 µM 5% | [7]; [17] 8% | [7]; at 50.0 µM -1.45% | [7]; at 100.0 µM 20% | [8]; at 1.2 µM -6% | [8]; at 3.7 µM -4% | [8]; at 11.0 µM 1% | [8]; at 33.0 µM 7% | [8]; at 100.0 µM 26% | [9]; [16] 14% | [9]; [17] 55% | [9]; at 50.0 µM 53.4% | [10]; at 1.2 µM -1% | [10]; at 3.7 µM -8% | [10]; at 11.0 µM -10% | [10]; at 33.0 µM -5% | [10]; at 100.0 µM 8% | [11]; at 1.2 µM -4% | [11]; at 3.7 µM -5% | [11]; [16] 2% | [11]; at 11.0 µM -4% | [11]; at 33.0 µM -3% | [11]; [17] 7% | [11]; at 50.0 µM 14.4% | [11]; at 100.0 µM 3% | [12]; at 1.2 µM -3% | [12]; at 3.7 µM -3% | [12]; at 11.0 µM -3% | [12]; at 33.0 µM 1% | [12]; at 100.0 µM 11% | [13]; at 1.2 µM -5% | [13]; at 3.7 µM -2% | [13]; at 11.0 µM 0% | [13]; at 33.0 µM 7% | [13]; at 100.0 µM 20% | [1]; at 1.2 µM -1% | [1]; at 3.7 µM 1% | [1]; at 11.0 µM 7% | [1]; at 33.0 µM 21% | [1]; at 100.0 µM 61% | [2]; [16] 22% | [2]; at 50.0 µM 35.1% | [3]; at 1.2 µM 1% | [3]; at 3.7 µM 14% | [3]; at 11.0 µM 42%
active: [5]; at 33.0 µM 83% | [5]; at 100.0 µM 93% | [6]; at 100.0 µM 83% | [2]; [17] 71% | [3]; at 33.0 µM 85% | [3]; at 100.0 µM 94%

COc1nc(N)c(N=CC(OC(C)=O)C(OC(C)=O)C(COC(C)=O)OC(C)=O)c(=O)n1C (stereo not given)
inactive: [6]; [16] -3% and -10% and 6% | [6]; [17] -9% and -4% and -19% | [7]; [16] 24% and -10% and 7% | [7]; [17] 3% and 1% and 5% | [9]; [16] 8% and 6% and 29% | [9]; [17] 13% and -2% and -3% | [14]; [16] -6% and 1% and 6% | [14]; [17] -13% and 6% and 19% | [11]; [16] 10% and 11% and 13% | [11]; [17] -7% and -8% and -4% | [2]; [16] -3% and -20% and -25% | [2]; [17] 0% and -18% and -21%

O=C(Nc1ccn(C2CC(O)C(COC(c3ccccc3)(c3ccccc3)c3ccccc3)O2)c(=O)n1)c1ccccc1 (stereo not given)
inactive: [5]; at 1.2 µM -26% | [5]; at 3.7 µM -10% | [5]; at 11.0 µM -9% | [5]; at 33.0 µM 10% | [5]; at 100.0 µM -15% | [15]; at 1.2 µM -22% | [15]; at 3.7 µM 14% | [6]; at 1.2 µM -44% | [6]; at 3.7 µM 20% | [6]; at 50.0 µM 43.2% | [7]; at 1.2 µM -43% | [7]; at 3.7 µM -1% | [7]; [16] 64% | [8]; at 1.2 µM -32% | [8]; at 3.7 µM 9% | [10]; at 1.2 µM -15% | [10]; at 3.7 µM 36% | [11]; at 1.2 µM -34% | [11]; at 3.7 µM -11% | [12]; at 1.2 µM -15% | [12]; at 3.7 µM 1% | [13]; at 1.2 µM -43% | [13]; at 3.7 µM -19% | [1]; at 1.2 µM 6% | [1]; at 3.7 µM 3% | [3]; at 1.2 µM -35% | [3]; at 3.7 µM 21%
active: [15]; at 11.0 µM 81% | [15]; at 33.0 µM 82% | [15]; at 100.0 µM 79% | [6]; [16] 85% | [6]; at 11.0 µM 89% | [6]; at 33.0 µM 87% | [6]; [17] 94% | [6]; at 100.0 µM 83% | [7]; at 11.0 µM 91% | [7]; at 33.0 µM 91% | [7]; [17] 83% | [7]; at 50.0 µM 97.6% | [7]; at 100.0 µM 88% | [8]; at 11.0 µM 78% | [8]; at 33.0 µM 81% | [8]; at 100.0 µM 78% | [10]; at 11.0 µM 96% | [10]; at 33.0 µM 94% | [10]; at 100.0 µM 92% | [14]; [16] 83% | [14]; [17] 96% | [14]; at 50.0 µM 92.8% | [11]; [16] 89% | [11]; at 11.0 µM 81% | [11]; at 33.0 µM 84% | [11]; [17] 95% | [11]; at 50.0 µM 81.5% | [11]; at 100.0 µM 82% | [12]; at 11.0 µM 81% | [12]; at 33.0 µM 84% | [12]; at 100.0 µM 79% | [13]; at 11.0 µM 74% | [13]; at 33.0 µM 79% | [13]; at 100.0 µM 74% | [1]; at 11.0 µM 84% | [1]; at 33.0 µM 85% | [1]; at 100.0 µM 79% | [2]; [16] 87% | [2]; [17] 95% | [2]; at 50.0 µM 94.8% | [3]; at 11.0 µM 86% | [3]; at 33.0 µM 85% | [3]; at 100.0 µM 83%
